Lassa entry inh = Lassa virus entry inhibition; Lassa virus pseudotype entry inhibition, cell reporter; Potency, µM (series often up to 37.9 µM), actives largely listed as inhibitors; 300,000 tested, 1.2% active; AID 540256; calls by dose curve; tested in HEK293 cells; note: nearly all actives have a fitted effect of over 50% in size
HCV inhibitor = inhibitors of hepatitis C virus infection; Huh7.5.1 HCVcc-Cre infection, luciferase reporter, 44 h; AID 651820; Potency, µM (doses to about 41.8 µM), usual class: inhibitors; 340,000 tested, 3.4% active; active = well fitted inhibition curve with a large enough effect; inconclusive = small, poorly fitted or top-dose-only effect, or another doubt; inactive = no such curve, though single readings can be large or run the other way
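Infectious HCV cell culture screen: compound-treated cells (1,000/well, pre-plated 4 h) are infected with HCVcc-Cre at roughly 0.5 moi and grown 44 h. Infection is quantified by luciferase signal after 15 min substrate incubation at room temperature.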
Vaccinia Venus = inhibitors of vaccinia virus (Venus reporter). Vaccinia virus Venus reporter expression, fluorescence. Potency, µM (series often up to 36.5 µM), most hits filed as inhibitors. 330,000 tested, 0.46% active. AID 720580; calls by dose curve; tested in A549 cells; note: nearly all actives have a fitted effect of over 30% in size
Marburg entry inh = inhibitors of Marburg virus binding or cell entry; 300,000 tested, 1.8% active; Marburg virus pseudotyped entry inhibition, cell reporter; Potency, µM (top dose mostly 37.8 µM), usual class: inhibitors; AID 540276; calls by dose curve; tested in HEK293 cells
Vaccinia mCherry = inhibitors of vaccinia virus infection (mCherry reporter signal); 310,000 tested, 0.63% active; Vaccinia virus mCherry reporter infection, fluorescence; Potency, µM (titrated, usually from 36.5 µM), usual class: inhibitors; AID 720579; calls by dose curve; tested in A549 cells; note: nearly all actives have a fitted effect of over 35% in size
HCMV antiviral = human cytomegalovirus inhibition. activity change, negative = inhibition, % at 57.5 µM. HFF cells, HCMV-luciferase reporter, 72 h; active compounds read low. 410,000 tested, 4.5% active; in the data active = activity change below about -60%; inconclusive = no clear call, values can overlap the other calls; inactive = above about -39%
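Inhibition of viral replication was scored as loss of reporter luminescence in HFFs infected with HCMV-luciferase (MOI 1 PFU/cell) for 72 h; compounds tested at 2 doses, normalized to buffer and Salinomycin controls.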
A number is an active result; – = inactive; ? = inconclusive; · = no result given; [ ] = remark or other dose. Rows were chosen to be rich in hits. Some 7.8% of all compounds tested hit in one or more screens of this group.

SMILES	Lassa entry inh	HCV inhibitor	Vaccinia Venus	Marburg entry inh	Vaccinia mCherry	HCMV antiviral
CCOC(=O)C(CCc1ccccc1)NC(C)C(=O)N1CCCC1C(=O)O (stereo not given)	·	·	–	·	–	·
CC(O)CN(CCN(CC(C)O)CC(C)O)CC(C)O (stereo not given)	·	·	·	·	·	–
COc1ccccc1CNc1nc(NCc2cccc(OC)c2OC)c2sccc2n1	·	·	–	·	–	-82.6
O=C(Nc1ccccc1)c1ccc(-c2ccc(Br)cc2)o1	?	?	·	–	·	–
COc1cc(/C(C)=N/NC(=O)Cc2c(C)[nH][nH]c2=O)ccc1O	–	–	–	–	–	-67
O=C1/C(=C/c2ccccc2[N+](=O)[O-])COc2ccccc21	·	?	·	·	·	-100
Cc1ccc(C)c(-n2nnnc2Sc2nc([N+](=O)[O-])nn2C)c1	–	–	?	?	?	-70
CS(=O)(=O)N1CCc2cc(-c3csc(NCC4CCCO4)n3)ccc21 (stereo not given)	–	–	–	–	–	–
COc1ccc(OC)c(Nc2c3c(nc4ccccc24)CCC3)c1	?	?	–	2.8µM	–	-79
Cc1ccc(S(=O)(=O)/N=C2\C=C(Nc3cccc(C(=O)O)c3)C(=O)c3ccccc32)c(C)c1	?	–	–	?	–	-73
COC(=O)c1cc(C(=O)OC)n(Cc2ccc(F)cc2)c1C	–	–	–	–	–	–
O=C(CN1CCC(C(=O)c2ccc(F)cc2)CC1)NCc1ccccc1F	?	11.2µM	–	?	?	–
O=C(NCc1ccc(Cl)cc1)c1ccc2c(Cl)c3c(nc2c1)CCCC3	–	·	–	–	–	–
NC(N)=NC(N)=Nc1cccc2ccccc12	–	–	–[7.34 µM]	–	–[7.34 µM]	–
FC(F)(F)c1ccccc1-c1nccc(NCc2ccccc2)n1	·	·	–	·	–	·
COc1cccc(OC)c1C(=O)Nc1ccc(NC(=O)c2ccco2)cc1	–	–	–	–	?	·
CN(C)S(=O)(=O)c1ccc(S(=O)(=O)N2CCCC(C(=O)NC3CC3)C2)cc1 (stereo not given)	·	?	–	–	–	–
COc1ccccc1N1CCN(c2ccc(-c3ccccc3)nn2)CC1	3.55µM	?	–	1.58µM	?	-95.6
COc1cc(C(=O)N/N=C/c2sccc2C)cc(OC)c1OC	?	?	–	?	?	-87
CC(C)C[C@H]1COc2cc(F)ccc2S(=O)(=O)N1	–	·	·	·	·	·
Cn1c(SCC(=O)NCc2ccco2)nnc1-c1cccc(NC(=O)c2ccccc2)c1	·	·	–	·	–	·
Cc1cccc(-n2cc(C(=O)O)c(=O)cc2C)c1	–	–	–	–	–	–
COC(=O)C1=C(C)N(Cc2ccc(C(F)(F)F)cc2)C(=NCC2CC2)NC1c1cccc(Cl)c1 (stereo not given)	·	·	·	·	·	-102
CCN(c1ccccc1)S(=O)(=O)c1ccc(C(=O)Nc2nnc(-c3ccco3)o2)cc1	·	?	·	·	·	-77.2
CCN1C(=O)/C(=C/c2nc3ccccc3c(=O)n2-c2ccccc2)c2ccccc21	?	–	?	–	·	-102
SMILES	Lassa entry inh	HCV inhibitor	Vaccinia Venus	Marburg entry inh	Vaccinia mCherry	HCMV antiviral
CCC1CCCCN1CCCNC(=O)c1ccc2c(c1)N(Cc1cccc(C)c1)C(=O)c1ccccc1S2(=O)=O (stereo not given)	?	·	?	?	–	-64
COCC=CC1=CC2=CC(=O)C(C)(OC(=O)c3cnc4ccccc4n3)C(=O)C2=CN1CCc1c[nH]c2ccccc12 (stereo not given)	·	·	·	–	·	·
O=S(=O)(c1ccc(F)cc1)c1snnc1-c1ccccc1	?	–	–	?	?	-88
Clc1ccc(C2=NN(c3ccccc3)C(c3ccco3)C2)cc1 (stereo not given)	–	–	–	?	–	–
CC(=O)N1CCc2cc(S(=O)(=O)NC(CC(C)C)C(=O)NCCc3ccccc3)ccc21 (stereo not given)	–	·	–	–	–	–
Cc1c(C(=O)NCCCN2CCOCC2)sc2nc(-c3ccc(F)cc3)cn12	–	10µM	–	–	–	–
CCOc1ccccc1NC(=O)N1CCN(C)c2ncccc21	–	·	–	–	–	–
CCCCc1ccc(NC(=O)N2CCN(c3cc(C)nc4ccccc34)CC2)c(C)c1	·	6.31µM	·	·	·	·
Cc1cc(C)c2c(N=CN(C)C)c(C(=O)N3CCN(c4ncccn4)CC3)sc2n1	–	?	–	–	–	–

Source: PubChem (National Center for Advancing Translational Sciences (NCATS))
